“And” between values parts separate entries of the source, which are not always exact repeats. Equal entries are not always repeated. The campaign covered roughly 350,000 compounds. About 600 (0.17%) were called active.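 How the source made its calls: active means every replicate shows inhibition of at least 40%; inconclusive means mean inhibition at least 40% but some replicate below; inactive means the rest.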 What follows is part of a selection rich in actives, with near analogues and random picks from the rest. Some structures have more than one record in an assay (separate samples or runs), and their calls can disagree.

Drawing on PubChem BioAssay AID651687 (Broad Institute, 2012), this text covers inhibition for 76 compounds.

The nature of this assay: compounds lowering acetylated PGC1a in cells – cell-based, U2OS, AlphaScreen, inhibitor mode, primary screen (AID 651687).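 Further: 0% = neutral control wells and 100% = positive control wells.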 The following applies: U2OS PGC1a acetylation, AlphaScreen anti-acetyl-lysine; at 15.6 µM; stronger effect = higher value; with virally co-expressed GCN5 acetyltransferase. In general terms: Alpha assays give light when donor and acceptor beads are brought close together.
For the compound `Cc1cc(C)nc(SC(C)C(=O)N/N=C/c2cccs2)n1` (stereo unspecified), the inhibition was -4.85% (inactive).
For the compound `COc1ccc(S(=O)(=O)N(C)C[C@H]2Oc3ccc(NS(C)(=O)=O)cc3C(=O)N([C@H](C)CO)C[C@H]2C)cc1`, the inhibition was -5.85% (inactive).
As for `C[C@H](CO)N1C[C@H](C)[C@H](CN(C)Cc2ccccn2)Oc2ncc(C#CCc3ccccc3)cc2C1=O`, the figure is -0.518% (inactive); as for `Cc1ccc(S(=O)(=O)N2C[C@H](O)COC[C@@H]3O[C@@H](CC(=O)NCC4CCCCC4)CC[C@H]32)cc1`, -0.708% (inactive); as for `C[C@H]1CN([C@@H](C)CO)S(=O)(=O)c2ccc(C#CC3(O)CCCC3)cc2O[C@@H]1CN(C)C(=O)Nc1cccc(F)c1`, -10% (inactive).
The same measure for `Cc1[nH]c(=O)c(C(=O)/C=C/c2ccccc2)c2c1CCCC2`: 53.2% (active); for `COc1ccccc1CN1[C@@H]2CNC[C@H]1C2c1ccc(-c2cccc(C#N)c2)cc1` (stereo partly specified): 1.68% (inactive) and -10% (inactive).
For the compound `CO[C@@H]1CN(C)C(=O)c2ccc(NC(=O)c3ccccn3)cc2OC[C@@H](C)N(C(=O)C2CCCCC2)C[C@H]1C`, the inhibition was -2.25% (inactive).
Take `CCOC(=O)c1ccc2[nH]c(C)c(CN3CCN(C)CC3)c(=O)c2c1`: the inhibition was 59.3% (active).
The same measure for `C[C@H]1CN([C@@H](C)CO)C(=O)c2cc(C#CC3CCCCC3)cnc2O[C@@H]1CN(C)C(=O)Cc1ccccn1`: -16.1% (inactive); for `CC(C)NC(=O)Nc1ccc2c(c1)C(=O)N([C@@H](C)CO)C[C@@H](C)[C@H](CN(C)S(=O)(=O)c1ccccc1)OCCCC[C@@H](C)O2`: 124% (active).
As to `COc1ccc(C#Cc2ccc([C@H]3[C@@H](CO)N4CCCCN(S(=O)(=O)c5cn(C)cn5)C[C@H]34)cc2)cc1`, the inhibition was -2.67% (inactive).
For `CCCN(C)C[C@H]1Oc2ncc(-c3ccccc3OC)cc2C(=O)N([C@H](C)CO)C[C@H]1C`, the inhibition is 7.87% (inactive).
Turning to `N=C1C(c2nc3ccccc3s2)=C(O)CN1NC(=O)c1ccc([N+](=O)[O-])cc1`, the inhibition was 100% (active).
As for `CN(C)Cc1cn(CC[C@H]2CC[C@@H](NS(=O)(=O)c3ccccc3)[C@H](CO)O2)nn1`, the inhibition is -1.22% (inactive).
For the compound `C[C@@H]1CN([C@H](C)CO)S(=O)(=O)c2ccc(-c3ccc(C(=O)N(C)C)cc3)cc2O[C@@H]1CN(C)C(=O)Nc1ccccc1F`, the inhibition was -11.4% (inactive).
The same measure for `CO[C@@H]1CN(C)C(=O)c2ccc(NS(=O)(=O)c3cn(C)cn3)cc2OC[C@H](C)N(CCC(F)(F)F)C[C@@H]1C`: -2.06% (inactive); for `C[C@@H]1CN([C@H](C)CO)C(=O)c2cc(C#Cc3cccc(F)c3)cnc2O[C@H]1CN(C)Cc1ccccn1`: -11.1% (inactive).
Consider `O=C(CC1CC1)N1CC[C@@H]2[C@@H](CO)Nc3ccc(-c4ccccc4)cc3[C@@H]21`, for which the inhibition was -14.4% (inactive).
With `CCCN1C[C@@H](C)[C@@H](OC)CN(C)C(=O)c2cc(NC(=O)c3ccccc3)ccc2OC[C@H]1C`, the inhibition was -3.59% (inactive).
For `C[C@@H](O)C#Cc1ccc([C@H]2[C@H](CO)N3CCCCN(C(=O)c4ccc(F)cc4)C[C@@H]23)cc1`, the inhibition was -2.34% (inactive).
For the compound `C[C@@H]1CCCCO[C@@H](CN(C)C(=O)c2ccccc2)[C@H](C)CN([C@@H](C)CO)C(=O)c2cc(NS(C)(=O)=O)ccc2O1`, the inhibition is -1.5% (inactive).
In the case of `C[C@H](CO)N1C[C@H](C)[C@@H](CN(C)Cc2ccc(C(F)(F)F)cc2)Oc2ccc(NC(=O)Cn3cnnn3)cc2CC1=O`, the inhibition was 6.38% (inactive).
On to `O=C(Nc1ccc2c(c1)[C@@H]1C[C@H](CC(=O)N3CCOCC3)O[C@@H](CO)[C@@H]1O2)C1CCOCC1`, for which the inhibition is -6.68% (inactive).
For the compound `C[C@@H]1CCCCO[C@@H](CN(C)C(=O)CCCN(C)C)[C@H](C)CN([C@@H](C)CO)C(=O)c2cc(NC(=O)Nc3ccccc3)ccc2O1`, the inhibition was 20% (inactive).
The same measure for `O=C(C[C@@H]1CC[C@@H](NS(=O)(=O)c2ccccc2)[C@H](CO)O1)NCc1ccc(Cl)c(Cl)c1`: -0.169% (inactive).
As to `C[C@@H]1CCCCO[C@H](CN(C)C(=O)c2ccccc2)[C@@H](C)CN([C@H](C)CO)C(=O)c2cc(NC(=O)c3ccccc3)ccc2O1`, the inhibition is 5.89% (inactive).
As to `CC(C)NC(=O)Nc1ccc2c(c1)C(=O)N([C@@H](C)CO)C[C@@H](C)[C@@H](CN(C)S(=O)(=O)c1ccc(F)cc1)OCCCC[C@H](C)O2`, the inhibition was -0.972% (inactive).
As for `CN(C)C(=O)c1cccc(-c2ccc(C3[C@@H]4CN(S(=O)(=O)c5ccc(F)cc5)C[C@H]3N4)cc2)c1` (stereo partly specified), the inhibition was -5.35% (inactive) and -8.12% (inactive).
With `Cc1noc(C)c1C(=O)N(C)C[C@H]1OCc2ccccc2-c2c(n(C)c3ccccc23)C(=O)N([C@@H](C)CO)C[C@H]1C`, the inhibition was -20.6% (inactive).
For the compound `Cc1ccc(C(=O)C[n+]2cc(-c3ccccc3)n3c2CCCCC3)cc1`, the inhibition is 20.9% (inactive).
For the compound `Cc1ccnc(NC(=O)c2ccc(Cl)c([N+](=O)[O-])c2)c1`, the inhibition is 3% (inactive).
The same measure for `C[C@@H]1CN([C@H](C)CO)S(=O)(=O)c2ccc(C#CC3CCCC3)cc2O[C@@H]1CN(C)Cc1cccnc1`: -39.6% (inactive); for `COc1ccc(NC(=O)CN2C(=O)NC(C)(c3ccccc3)C2=O)cn1` (stereo unspecified): 0.857% (inactive).
As to `O=C(C[C@@H]1C=C[C@@H](NS(=O)(=O)c2ccc(F)cc2)[C@@H](CO)O1)NCCN1CCCCC1`, the inhibition is 4.96% (inactive).
For `Cc1ccc(S(=O)(=O)N(C)C[C@H]2OCCCC[C@@H](C)Oc3ccc(NC(=O)Nc4ccc(F)cc4)cc3C(=O)N([C@@H](C)CO)C[C@H]2C)cc1`, the inhibition was -6.65% (inactive).
The same measure for `C[C@H](CO)N1C[C@H](C)[C@@H](CN(C)C(=O)Cc2ccccn2)Oc2cc(-c3cccc(C(=O)N(C)C)c3)ccc2S1(=O)=O`: 0.377% (inactive); for `N#Cc1ccc(-c2ccc(C3[C@@H]4CN(S(=O)(=O)c5ccccc5F)C[C@H]3N4)cc2)cc1` (stereo partly specified): -0.54% (inactive) and -4.45% (inactive); for `N#Cc1ccc(-c2ccc(C3[C@@H]4CN(S(=O)(=O)c5ccc(F)cc5)C[C@H]3N4)cc2)cc1` (stereo partly specified): -1.35% (inactive) and 58.1% (active).
With `O=C(C[C@H]1C[C@H]2c3cc(NC(=O)CC4CC4)ccc3O[C@H]2[C@H](CO)O1)NCc1cc(F)ccc1F`, the inhibition was -0.32% (inactive).
On to `O=C(C[C@@H]1CC[C@H](NC(=O)CN2CCOCC2)[C@@H](CO)O1)NCCc1ccccc1`, for which the inhibition was -5.55% (inactive).
For the compound `COCC(=O)Nc1ccc2c(c1)[C@H]1C[C@H](CC(=O)NCc3cccnc3)O[C@H](CO)[C@H]1O2`, the inhibition is 5.71% (inactive).
Consider `C[C@H](O)C#Cc1ccc([C@H]2[C@H](CO)N3CCCCN(C(=O)c4ccc(F)cc4)C[C@@H]23)cc1`, for which the inhibition is -4.78% (inactive).
As to `C[C@@H]1CN([C@H](C)CO)C(=O)c2cccc(NS(=O)(=O)c3cn(C)cn3)c2O[C@@H]1CN(C)Cc1ccc(C(F)(F)F)cc1`, the inhibition is -1.87% (inactive).
In the case of `O=C(c1snnc1-c1ccccc1)N1CCOCC1`, the inhibition was 17.2% (inactive).
Turning to `CN1c2ccc(C#Cc3ccccc3F)cc2[C@@H]2[C@@H](CCN2C(=O)Cc2cccnc2)[C@H]1CO`, the inhibition was -8.75% (inactive).
The same measure for `CCCNC(=O)C[C@H]1CC[C@@H]2[C@H](COC[C@H](O)CN2S(=O)(=O)c2ccccc2F)O1`: -0.728% (inactive).
On to `CC(C)NC(=O)N(C)C[C@H]1OCCCC[C@H](C)Oc2ccc(NS(=O)(=O)c3cccs3)cc2C(=O)N([C@H](C)CO)C[C@@H]1C`, for which the inhibition was -3.81% (inactive).
In the case of `CC1(C(=O)O)CCCN(C(=O)/C=C/c2ccccc2)C1` (stereo unspecified), the inhibition is 7.82% (inactive).
The same measure for `C[C@H]1CN([C@@H](C)CO)C(=O)c2cccc(NC(=O)Nc3ccccc3)c2O[C@H]1CN(C)S(=O)(=O)c1ccc(F)cc1`: -3.23% (inactive).
On to `Cc1ccc(S(=O)(=O)Nc2ccc3c(c2)C(=O)N([C@H](C)CO)C[C@@H](C)[C@H](CN(C)Cc2ccccc2)O3)cc1`, for which the inhibition was -12.1% (inactive).
For `COCCCNC(=O)[C@@]1(Cc2ccccc2)COC(c2ccc(OCCCO)cc2)=N1`, the inhibition was 4.46% (inactive).
For `O=C(O)C[C@H]1C[C@@H]2c3cc(NC(=O)Nc4ccc(C(F)(F)F)cc4)ccc3O[C@@H]2[C@@H](CO)O1`, the inhibition was -2.34% (inactive).
With `CO[C@@H]1CN(C)C(=O)c2cc(NC(=O)Nc3cccc(Cl)c3)ccc2OC[C@@H](C)N(C)C[C@@H]1C`, the inhibition is 7.96% (inactive).
As for `Cc1oc2c(c1C(=O)N1CCOCC1)C(=O)c1ccccc1C2=O`, the figure is 42.9% (active); as for `C[C@@H]1CN([C@H](C)CO)C(=O)c2cc(NS(=O)(=O)c3cn(C)cn3)ccc2O[C@@H](C)CCCCO[C@@H]1CN(C)C(=O)CCC(F)(F)F`, -2.59% (inactive); as for `CCOC(=O)c1ccc2[nH]c3c(c2c1)CCCC3NC=O` (stereo unspecified), 5% (inactive).
The same measure for `CO[C@H]1CN(C)C(=O)c2cc(NC(=O)C3CC3)ccc2OC[C@H](C)N(C(=O)CN(C)C)C[C@H]1C`: -4.9% (inactive); for `CN(C)CC(=O)Nc1ccc2c(c1)[C@H]1C[C@H](CC(=O)NCc3ccc4c(c3)OCO4)O[C@@H](CO)[C@H]1O2`: -4.35% (inactive).
In the case of `COc1ccc2c3c(n(C)c2c1)[C@@H](CO)N(C(=O)CN1CCOCC1)CC31CCN(C(=O)C2CC2)CC1`, the inhibition was 5.01% (inactive).
For the compound `COc1ccc(S(=O)(=O)Nc2ccc3c(c2)C(=O)N([C@H](C)CO)C[C@H](C)[C@@H](CN(C)C)OCCCC[C@H](C)O3)cc1`, the inhibition is -0.646% (inactive) and 1.73% (inactive).
Turning to `COc1ccc(NC(=O)N2CC[C@@H]3[C@@H](CO)N(C)c4ccc(-c5cccc(F)c5)cc4[C@@H]32)cc1`, the inhibition is 10.2% (inactive).
For the compound `C[C@H](CO)N1C[C@H](C)[C@H](CN(C)C)Oc2ncc(/C=C/c3ccccc3)cc2C1=O`, the inhibition is -8.6% (inactive) and 4.49% (inactive).
For the compound `Cc1noc(C)c1NC(=O)N(C)C[C@@H]1Oc2ccc(NC(=O)Nc3ccc4c(c3)OCO4)cc2CC(=O)N([C@H](C)CO)C[C@H]1C`, the inhibition is -8.32% (inactive).
As for `COc1cccc(-c2cn(CC[C@@H]3CC[C@@H](NC(C)=O)[C@@H](CO)O3)nn2)c1`, the inhibition is 22.5% (inactive).
As for `COc1ccc(-c2cnc3c(c2)C(=O)N([C@@H](C)CO)C[C@H](C)[C@@H](CN(C)C(=O)C2CC2)O3)cc1`, the figure is -1.45% (inactive).
In the case of `C[C@@H]1CN([C@@H](C)CO)C(=O)c2cc(NC(=O)Nc3ccc4c(c3)OCO4)ccc2O[C@@H](C)CCCCO[C@H]1CN(C)C(=O)Nc1ccc(C(F)(F)F)cc1`, the inhibition was -7.26% (inactive).
Regarding `O=C(Nc1ccc(C(F)(F)F)cc1)N[C@@H]1CC[C@H](CCNC(=O)c2ccccc2F)O[C@H]1CO`, the inhibition is 10.8% (inactive).
As for `C[C@@H]1CN([C@H](C)CO)C(=O)c2cc(NC(=O)C3CCCCC3)ccc2O[C@@H](C)CCCCO[C@H]1CN(C)S(C)(=O)=O`, the figure is 6.77% (inactive); as for `CO[C@@H]1CN(C)C(=O)c2cc(NC(=O)c3ccccc3F)ccc2OC[C@H](C)NC[C@@H]1C`, -5.95% (inactive).
For the compound `NC(=O)N/N=C\c1cccs1`, the inhibition was 76.7% (active).
Turning to `Cc1noc(C)c1NC(=O)Nc1ccc2c(c1)CC(=O)N([C@@H](C)CO)C[C@@H](C)[C@H](CN(C)C(=O)NC1CCCCC1)O2`, the inhibition is 0.249% (inactive).
Regarding `COc1ccc(NC(=O)N2CC(=O)N3[C@H](CO)[C@@H](c4ccc(-c5ccc(C)cc5)cc4)[C@H]3C2)cc1`, the inhibition is 5.16% (inactive).
In the case of `CO[C@H]1CN(C)C(=O)c2ccc(NC(=O)NC(C)C)cc2OC[C@@H](C)N(C(=O)CN(C)C)C[C@H]1C`, the inhibition is 9.74% (inactive).
The same measure for `Cc1ccc(-c2c[n+](CC(=O)Nc3ccccc3)c3n2CCC3)cc1`: 43.3% (active); for `C[C@@H](NC(=O)C[C@H]1CC[C@H]2[C@@H](COC[C@@H](O)CN2C(=O)Nc2ccccc2)O1)c1ccccc1`: 6.72% (inactive).

As usually defined, the inhibition is the drop in the measured response relative to a control, in per cent.
